A selection: hits, their analogues and other compounds. The true share with any hit is near 2.8%.
POLK inh = qHTS for Inhibitors of Polymerase Kappa | DNA polymerase kappa (Homo sapiens), Q9UBT6 | purified Pol kappa, fluorescent DNA synthesis assay, 10 min | 400,000 compounds, 0.53% hits | AID 588579, 2011 | Potency, µM (highest dose often 107 µM), hits mostly inhibitors
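Kinetic fluorescence readout at 0 and 10 min followed reaction start with substrate at 50 nM final. Beforehand, enzyme (10 nM Pol kappa) stood 15 min with compound at room temperature; buffer-only wells were negative controls.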
PI5P4K alpha inh = qHTS for Inhibitors of phosphatidylinositol 5-phosphate 4-kinase (PI5P4K). 330,000 compounds, 1.2% hits. AID 652105, 2013. PI5P4Kalpha enzyme, ADP-Glo luminescence, 60 min; hits give low values. max response, %. Phosphatidylinositol 5-phosphate 4-kinase type-2 alpha (Homo sapiens), P48426; active = max response of -50% or lower; inconclusive = between -30% and -50%; inactive = -30% or higher; note: value at the top dose of about 77 µM
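PI5P4Kalpha ADP-Glo assay; 5 microM ATP final; 60 min RT reaction; HEPES pH 7.4/EGTA/CHAPS, 5% DMSO; controls lacking substrate or enzyme; luminescent end-point.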
Pol iota inh = qHTS for Inhibitors of Polymerase Iota. 390,000 compounds, 1% hits. Pol iota fluorescent replication assay, 10 min. Potency, µM (titrated, usually from 115 µM), usual class: inhibitors. DNA polymerase iota (Homo sapiens), Q9UNA4
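Fluorescent replication assay read twice, at 0 min and 10 min after adding 50 nM (final) substrate. Enzyme (10 nM) and compounds were first incubated 15 min at room temperature; enzyme-free buffer wells were negative controls.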
WRN helicase inh = qHTS for Inhibitors of WRN Helicase. WRN helicase unwinding, fluorescent forked duplex, kinetic. 360,000 compounds, 0.46% hits. Potency, µM (titrated, usually from 114 µM), usual class: inhibitors. Bifunctional 3'-5' exonuclease/ATP-dependent helicase WRN (Homo sapiens), Q14191; note: nearly all actives have a fitted effect of over 55% in size
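Enzyme (20 nM final) and test compound sit together 15 min at room temperature before substrate addition. Substrate is a single-forked duplex oligonucleotide (100 nM) labelled with fluorophore and quencher, with 2 mM ATP; helicase unwinding raises red fluorescence, read kinetically.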
Pol eta inh = qHTS for Inhibitors of Polymerase Eta; DNA polymerase eta (Homo sapiens), Q9Y253; recombinant Pol eta, fluorescent DNA replication assay; Potency, µM (series often up to 114 µM), usual class: inhibitors; 390,000 compounds, 1.2% hits
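Pol eta at 10 nM preincubated with compounds 15 min at room temperature; reaction started with fluorescent substrate (50 nM final) and read kinetically at 0 and 10 min.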
POLB inh = qHTS Assay for Inhibitors of DNA Polymerase Beta; P06746; Pol beta primer extension/strand displacement, fluorescence kinetic; Potency, µM (doses to about 114 µM), usual class: inhibitors; 340,000 compounds, 1.3% hits
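Human Pol beta at 10 nM; strand-displacement substrate 50 nM final. Compound exposure 15 min at room temperature before start, reaction 10 min at room temperature.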
Each line names hits and unclear results; the compound was inactive in the other large screens; ! = not active in a repeat. Unless noted, calls come from the whole dose curve; as a rule, active = well fitted curve in the direction sought with a large enough effect; inconclusive = small, poorly fitted or top-dose-only effect, or another doubt; inactive = no such curve, though single readings can be large; an effect the other way counts as inactive or inconclusive.

CCCC[C@@H]1CCCO[C@@](C(=O)NCc2cc(C)n(C)n2)(C(F)(F)F)C1	none (no result: POLB inh)
Nc1nc(SCC(=O)c2ccc(F)cc2)n[nH]1	PI5P4K alpha inh -55, Pol eta inh inconclusive
CCCCC(=O)OCC(=O)C1(O)Cc2c(O)c3c(c(O)c2C(OC2CC(NC(=O)C(F)(F)F)C(O)C(C)O2)C1)C(=O)c1c(OC)cccc1C3=O (stereo unspecified)	POLK inh inconclusive, Pol iota inh inconclusive, WRN helicase inh 7.9µM (no result: POLB inh)
Cc1ccc2c(c1C)NC(C(=O)O)C1CC=CC21 (stereo unspecified)	POLK inh 3.2µM, Pol iota inh inconclusive, WRN helicase inh 40µM, Pol eta inh 3.5µM, POLB inh 2.5µM (no result: PI5P4K alpha inh)
CCc1ccc(N2C(=O)CC(N(CC3CCCO3)C(=O)/C=C/C(=O)O)C2=O)cc1 (stereo unspecified)	Pol eta inh inconclusive, POLB inh 44.7µM
CCOC(=O)c1ccc(NC(=O)CC(=O)Nc2ccc3nc4n(c(=O)c3c2)CCCCC4)cc1	none (no result: PI5P4K alpha inh, WRN helicase inh)
CCCNc1ncc2c(=O)[nH][nH]c(=O)c2n1	PI5P4K alpha inh -55, Pol iota inh inconclusive (no result: POLB inh)
Cn1cc(-c2cc3n(n2)CCC(=O)N3CCCC(=O)NCc2ccccc2Cl)c2ccccc21	none (no result: PI5P4K alpha inh, WRN helicase inh)
COc1ccc(NC(=O)CCCc2nnc3n(CCC(C)C)c(=O)c4sccc4n23)cc1Cl	Pol iota inh inconclusive (no result: PI5P4K alpha inh, WRN helicase inh)
CC(/C=C/C=C/c1ccccc1)=N/NC(=O)CNc1ccccc1C	POLB inh inconclusive
CCc1ccc(S(=O)(=O)c2nnn3c2nc(NC2CCCC2)c2sccc23)cc1	none (no result: PI5P4K alpha inh, WRN helicase inh)
Cc1cc(C(=O)CSc2nc3ccc(Cl)cc3[nH]2)c(C)n1Cc1ccco1	POLK inh inconclusive, Pol iota inh 22µM (no result: POLB inh)
CCc1c(C)c2cc(Cl)c(O)c(CN3CCCC3)c2oc1=O	Pol iota inh inconclusive
COc1ccc(OC)c(/C=N/NC(=O)c2[nH]nc3c2CCc2ccccc2-3)c1	PI5P4K alpha inh -50.5, POLB inh inconclusive
O=C(Cc1ccccc1)Nc1ccc2oc(-c3ccncc3)nc2c1	Pol iota inh inconclusive, Pol eta inh inconclusive, POLB inh 22µM
COc1cc(C=C2CN(C)C(=O)C2=O)ccc1O	none (no result: POLK inh, Pol iota inh, POLB inh)
Nc1c(N2CCCC2)cc(Cl)c2nonc12	POLK inh inconclusive, Pol iota inh 1.6µM, Pol eta inh 22µM, POLB inh inconclusive (no result: PI5P4K alpha inh)
Cc1ccc(Sc2c(C)nn(C(=O)COc3ccccc3)c2C)cc1	none (no result: PI5P4K alpha inh, WRN helicase inh)
O=C(O)C1C2C=CC(O2)C1C(=O)NCCC1=CCCCC1 (stereo unspecified)	Pol iota inh inconclusive, Pol eta inh 50.1µM, POLB inh inconclusive (no result: PI5P4K alpha inh)
O=C(CSc1nnc2c3ccccc3c3ccccc3c2n1)Nc1ccccc1F	PI5P4K alpha inh inconclusive, WRN helicase inh inconclusive, Pol eta inh 32µM, POLB inh 11µM
Cc1cc(C)nc(SCc2ccc(C(=O)N/N=C/c3ccc(C(=O)O)cc3)cc2)n1	none
CCC[C@@H]1CCCO[C@@](C(=O)NCc2cc(C)n(C)n2)(C(F)(F)F)C1	POLK inh inconclusive, Pol iota inh 89µM! (no result: POLB inh)
Cc1cc(-c2nn3c(-c4ccccc4)nnc3s2)c2ccccc2n1	Pol iota inh 79.4µM, POLB inh inconclusive (no result: PI5P4K alpha inh)
CCOC(=O)c1cc(=O)n2[nH]c(-c3ccc(C)cc3)cc2n1	PI5P4K alpha inh inconclusive
CCc1ccccc1NC(=O)CNCC(=O)Nc1ccccc1CC	none
CC(C)Nc1nnc(SCC(=O)Nc2sccc2C#N)s1	PI5P4K alpha inh inconclusive, Pol iota inh inconclusive, Pol eta inh 32µM (no result: POLB inh)
Cc1ccc(-c2nn(-c3ccccc3)cc2C(=O)O)o1	POLB inh 15.8µM (no result: POLK inh, PI5P4K alpha inh, Pol iota inh, WRN helicase inh, Pol eta inh)
O=C(Nc1cnn(Cc2ccc(F)cc2)c1)c1cnccn1	none
CN=c1scc(-c2ccc(F)cc2)n1/N=C/c1ccc(O)c(O)c1	Pol iota inh inconclusive, Pol eta inh inconclusive, POLB inh 5.01µM
O=C1c2c(O)cc(O)cc2OC(c2ccc(O)c(O)c2)C1O (stereo unspecified)	POLK inh 5.97µM, Pol iota inh 3.98µM, Pol eta inh 5.62µM, POLB inh 1.89µM (no result: PI5P4K alpha inh, WRN helicase inh)
Cc1ccccc1NC(=O)NNC(=O)COc1ccc2ccccc2c1	Pol iota inh inconclusive, WRN helicase inh inconclusive, POLB inh 15.8µM
O=C(O)CCCCCN1C(=O)/C(=C\c2ccc(-c3ccc(Cl)cc3)o2)SC1=S	POLK inh 79µM, Pol iota inh 35µM, Pol eta inh inconclusive, POLB inh inconclusive
Cn1c(CSCc2ccccc2)nnc1SCC(=O)Nc1ccc(C(=O)O)cc1	PI5P4K alpha inh -73.0
Cc1ccc(-c2csc3ncnc(Nc4ccc(C(=O)O)cc4)c23)cc1	Pol eta inh 79µM!, POLB inh inconclusive
O=C(O)c1cc2cccc(S(=O)(=O)N3CCOCC3)c2cc1O	PI5P4K alpha inh -73
O=C(CN1CCOCC1)Nc1ccccc1C(=O)O	Pol iota inh 79.4µM (no result: PI5P4K alpha inh)
CC(C)(C)NC(=O)C(c1ccncc1)n1c(=O)c(-c2ccco2)nc2ccccc21 (stereo unspecified)	none (no result: POLK inh, Pol iota inh, Pol eta inh, POLB inh)
CCC(C)Nc1ccc(NC(C)CC)cc1 (stereo unspecified)	POLK inh 2.5µM! (no result: POLB inh)
CN(C)CCN1C(=O)c2cccc3cc([N+](=O)[O-])cc(c23)C1=O	POLK inh inconclusive, Pol iota inh 79.4µM, Pol eta inh inconclusive (no result: POLB inh)
COc1ccc(Cn2c(=O)c3cccnc3n(Cc3cccc(F)c3)c2=O)cc1	none (no result: PI5P4K alpha inh, WRN helicase inh)
COc1cc(NC(=O)CSc2nc3nc(C)c(Cc4ccc(C)cc4)c(C)n3n2)cc(OC)c1	none (no result: PI5P4K alpha inh, WRN helicase inh)
COc1ccc2c(CC(=O)NCc3ccc4c(c3)OCO4)coc2c1	POLK inh inconclusive, Pol iota inh inconclusive, WRN helicase inh inconclusive, Pol eta inh 50µM, POLB inh 18µM (no result: PI5P4K alpha inh)
CCC(C(=O)O)N1C(=O)/C(=C/C(C)=C/c2ccccc2)SC1=S (stereo unspecified)	Pol iota inh inconclusive
COc1ccc(NC(=O)c2ccccc2NS(=O)(=O)c2ccc(C)cc2)c([N+](=O)[O-])c1	none
CCOc1cc(/C=N/N=C(N)N)ccc1OCc1ccc(Cl)cc1	POLB inh 79.4µM
C#CCSc1nsc(SCC#C)c1C#N	POLK inh inconclusive, Pol iota inh 20µM, WRN helicase inh 50.1µM, Pol eta inh 17.8µM, POLB inh 44.7µM (no result: PI5P4K alpha inh)

Assay outcomes: PubChem BioAssay, National Center for Advancing Translational Sciences (NCATS)
